Bioassay records as filed in PubChem BioAssay.
Rows were chosen to be rich in hits. Some 0.75% of all compounds tested hit in one or more screens of this group.
TcdB inh: inhibitors of Clostridioides difficile toxin B glycohydrolase; P18177; TcdB glycohydrolase enzymatic assay, plate reader; inhibition, % at 9.99 µM; 0.24% of 350,000 active; AID 652162; in the data active = inhibition above about 10%
Target sequence (P18177 whole entry, looked up): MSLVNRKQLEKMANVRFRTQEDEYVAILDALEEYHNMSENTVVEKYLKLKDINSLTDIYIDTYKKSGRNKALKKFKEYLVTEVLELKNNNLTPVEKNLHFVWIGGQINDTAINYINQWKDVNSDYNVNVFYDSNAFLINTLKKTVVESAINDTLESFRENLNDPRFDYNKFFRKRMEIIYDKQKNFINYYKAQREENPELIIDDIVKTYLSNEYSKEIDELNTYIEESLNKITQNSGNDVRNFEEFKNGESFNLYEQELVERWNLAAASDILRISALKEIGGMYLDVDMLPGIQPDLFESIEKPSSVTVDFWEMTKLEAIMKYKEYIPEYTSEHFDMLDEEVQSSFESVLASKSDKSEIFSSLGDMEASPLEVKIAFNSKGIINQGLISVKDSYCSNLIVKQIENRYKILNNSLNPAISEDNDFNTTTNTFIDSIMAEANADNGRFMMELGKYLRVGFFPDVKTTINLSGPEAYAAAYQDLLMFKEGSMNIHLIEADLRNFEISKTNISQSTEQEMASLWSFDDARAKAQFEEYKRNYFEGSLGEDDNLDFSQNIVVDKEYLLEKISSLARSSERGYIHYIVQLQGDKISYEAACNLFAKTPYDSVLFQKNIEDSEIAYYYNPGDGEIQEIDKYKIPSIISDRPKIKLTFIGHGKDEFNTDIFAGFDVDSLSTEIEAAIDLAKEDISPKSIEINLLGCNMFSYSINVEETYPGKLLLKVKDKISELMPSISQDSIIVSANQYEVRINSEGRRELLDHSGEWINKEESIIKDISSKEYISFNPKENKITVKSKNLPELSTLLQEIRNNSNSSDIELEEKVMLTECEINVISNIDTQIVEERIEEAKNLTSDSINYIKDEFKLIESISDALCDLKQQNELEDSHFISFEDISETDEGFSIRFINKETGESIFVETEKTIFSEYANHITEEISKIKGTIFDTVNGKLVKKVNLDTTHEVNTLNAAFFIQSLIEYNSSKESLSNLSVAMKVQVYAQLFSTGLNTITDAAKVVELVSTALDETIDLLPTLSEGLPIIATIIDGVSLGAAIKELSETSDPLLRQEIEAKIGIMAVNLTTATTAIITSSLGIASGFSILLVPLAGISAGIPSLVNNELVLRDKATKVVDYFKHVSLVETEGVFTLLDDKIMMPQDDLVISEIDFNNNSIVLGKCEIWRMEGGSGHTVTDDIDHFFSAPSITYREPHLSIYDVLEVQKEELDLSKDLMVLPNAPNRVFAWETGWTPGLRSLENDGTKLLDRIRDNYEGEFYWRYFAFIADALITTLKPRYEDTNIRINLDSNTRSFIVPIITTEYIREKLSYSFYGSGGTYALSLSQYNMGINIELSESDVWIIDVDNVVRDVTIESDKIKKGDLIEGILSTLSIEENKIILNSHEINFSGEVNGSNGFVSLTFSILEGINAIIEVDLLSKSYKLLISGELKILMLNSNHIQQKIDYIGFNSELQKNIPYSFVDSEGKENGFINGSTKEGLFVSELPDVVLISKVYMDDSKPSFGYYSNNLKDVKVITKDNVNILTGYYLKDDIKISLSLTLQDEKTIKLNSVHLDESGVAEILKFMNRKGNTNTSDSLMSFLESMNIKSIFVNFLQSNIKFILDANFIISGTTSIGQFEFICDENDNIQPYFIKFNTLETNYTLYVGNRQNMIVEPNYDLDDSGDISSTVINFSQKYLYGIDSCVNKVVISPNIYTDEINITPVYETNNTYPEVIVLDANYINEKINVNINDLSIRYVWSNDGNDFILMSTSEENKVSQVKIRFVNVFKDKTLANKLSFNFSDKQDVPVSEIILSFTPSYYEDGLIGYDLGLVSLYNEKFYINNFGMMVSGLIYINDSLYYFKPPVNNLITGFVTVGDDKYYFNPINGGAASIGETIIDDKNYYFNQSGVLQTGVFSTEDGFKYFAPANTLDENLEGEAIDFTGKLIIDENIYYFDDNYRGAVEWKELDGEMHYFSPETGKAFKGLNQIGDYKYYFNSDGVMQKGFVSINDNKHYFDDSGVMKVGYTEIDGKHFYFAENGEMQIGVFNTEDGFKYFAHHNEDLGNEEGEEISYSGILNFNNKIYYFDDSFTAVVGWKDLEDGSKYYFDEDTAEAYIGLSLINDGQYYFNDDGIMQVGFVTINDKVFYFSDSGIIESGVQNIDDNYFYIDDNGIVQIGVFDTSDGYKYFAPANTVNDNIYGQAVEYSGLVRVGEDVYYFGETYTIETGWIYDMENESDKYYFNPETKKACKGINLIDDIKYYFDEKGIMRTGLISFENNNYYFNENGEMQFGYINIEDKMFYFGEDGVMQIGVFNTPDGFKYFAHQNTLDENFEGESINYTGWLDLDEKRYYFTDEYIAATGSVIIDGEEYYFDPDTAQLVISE
Sa RN4220 lethal: kills Staphylococcus aureus RN4220; 0.33% of 330,000 active; AID 1259311; inhibition, % (test concentration not listed); S. aureus RN4220 growth, OD600, 16 h; in the data active = inhibition above about 85%;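 note: plate controls were untreated cells for no effect and reference antibiotic for full effect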
Sa ugtP lethal: compounds lethal to S. aureus RN4220 ugtP deletion mutant; OD600 growth, 16 h; 0.54% of 330,000 active; growth inhibition, % (concentration not given with the values); in the data active = growth inhibition above about 68%;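 note: plate controls were untreated wells for no effect and antibiotic for full effect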
Mtb hypoxia inh: inhibitors of hypoxia-regulated fluorescent reporter in Mycobacterium tuberculosis. M. tuberculosis hypoxia-regulated fluorescent reporter, fluorescence. fluorescence inhibition, % (concentration not given with the values). 0.1% of 300,000 active. AID 1159583; in the data active = fluorescence inhibition mostly above about 23%, no sharp cut-off; inactive = mostly below about 17%
Yp Topo-I inh: inhibitors of Yersinia pestis topoisomerase I | Y. pestis Topo-I cleavage product accumulation, plate reader | activity, % at 10 µM | 0.064% of 360,000 active; in the data active = activity above about 50%, passing the limit was not always enough
BioA inh: inhibitors of Mycobacterium tuberculosis BioA enzyme. purified M. tuberculosis BioA enzyme, plate reader. inhibition, % at 9.99 µM. 0.096% of 360,000 active. AID 602481; in the data active = inhibition above about 40%
The depositor's hits bear a star; . = no result given.

SMILES	TcdB inh	Sa RN4220 lethal	Sa ugtP lethal	Mtb hypoxia inh	Yp Topo-I inh	BioA inh
CCCn1c(=O)c(C(=O)NNS(=O)(=O)c2ccc(Cl)cc2)c(O)c2ccccc21	.	99*	100*	6	27	0
Cc1occc1C(=O)N1CCN(c2ccc(Cl)cc2)CC1	1	.	.	.	10	1
O=C(O)c1ccccc1C(=O)c1ccc2c(c1)N(Cc1cccc(F)c1)C(=O)CO2	21*	7	-2	6	-5	.
COc1ccc(-c2n(CC(=O)OC3CC(C)CCC3C(C)C)c3ccccc3[n+]2C)cc1 (centres undefined)	0	101*	101*	.	5	.
Cc1nn(-c2ccccc2)c2c1C1(C(=O)N(C(C)C)c3ccccc31)C(C#N)=C(N)O2 (centres undefined)	.	92*	67	4	17	1
O=c1cc(-c2ccccc2Cl)oc2c([N+](=O)[O-])c(O)cc(O)c12	0	87*	91*	3	-4	3
CCCn1c(N)c(C(=O)COC(=O)c2cccc(S(=O)(=O)N3CCOCC3)c2)c(=O)[nH]c1=O	13*	3	8	4	5	0
CCOc1cccc(C(=O)NC(=S)Nc2ccccc2)c1	2	4	-5	5	18	.
C=CCN=c1scc(C)n1N=Cc1ccc(O)c(O)c1	.	2	-9	3	.	.
C=CCOc1ccc(/C=C2\C(=N)N3N=C(S(=O)(=O)CC)SC3=NC2=O)cc1OC	-10	7	2	48*	0	-1
CCN1C(c2ccccc2)C(C)C(=O)C(C)C1c1ccccc1 (centres undefined)	.	-13	91*	2	2	-2
COC(=O)[C@]12C(=O)NCC(CN1c1ccc(Cl)c(C)c1)N2C	.	6	9	6	.	.
COc1cc(NC(=O)CCc2nnc3ccc(N4CCC(C)CC4)nn23)cc(OC)c1	10*	-2	2	-4	4	0
CCC(=NNC(=O)c1cc(C)nc2ccccc12)c1ccc(C)s1	.	4	4	2	.	.
CCC(C)NC(=O)c1ccc2c(c1)N(Cc1ccccc1)C(=O)CS2 (centres undefined)	1	4	1	-2	11	.
Fc1ccccc1COc1ccc(C=NNC(=S)NCc2ccccc2)cc1	.	3	2	2	.	.
C[C@H]1CN([C@@H](C)CO)S(=O)(=O)c2ccc(-c3ccncc3)cc2O[C@H]1CN(C)Cc1ccc(Oc2ccccc2)cc1	12*	.	.	.	.	-1
Nc1nc(N)c2cc(Sc3ccc(Cl)cc3)ccc2n1	1	.	.	.	-1	-1
Cc1cc(C(=O)COC(=O)c2cc(Cl)ccc2N)c(C)n1Cc1ccco1	0	82	99*	4	2	.
COc1ccccc1OCC(=O)NN=CC=Cc1ccc([N+](=O)[O-])o1	.	101*	100*	.	.	.
Cc1noc(C)c1NC(=O)Nc1cccc2c1OC(CN(C)C(=O)Nc1ccc(C(F)(F)F)cc1)C(C)CN(C(C)CO)C2=O (centres undefined)	.	0	-11	-4	.	.
O=C(NCc1ccccc1)C1=CC(c2coc3ccccc3c2=O)CC(OCCCCO)O1 (centres undefined)	.	4	2	15	.	.
CC(C)CC(CN(N=O)C(Cc1ccccc1)CN(C)N=O)N(CCc1ccccc1)N=O (centres undefined)	.	2	-23	9	.	.
Cc1nc2ccccn2c1-c1ccnn1S(=O)(=O)c1ccc(F)cc1	15*	0	-5	-4	19	-1
Cc1ccc(NC(=O)Nc2ccno2)cc1	1	-2	2	89*	-5	1
SMILES	TcdB inh	Sa RN4220 lethal	Sa ugtP lethal	Mtb hypoxia inh	Yp Topo-I inh	BioA inh
COc1cc(OC)c(NC(=S)Nc2cc(Cl)cc(Cl)c2)cc1Cl	0	99*	93*	-1	-23	.
NS(=O)(=O)c1ccc(N2N=C(c3ccc(Br)cc3)CC2c2ccc(F)cc2)cc1 (centres undefined)	.	98*	45	-1	22	-2
CC[C@@H](C)[C@@H]1CN([C@@H](CN2CCC[C@H]2CN2C(N)=NC[C@H]2CC(C)C)C(C)C)C(=N)N1CCc1ccc(Cl)c(Cl)c1	2	100*	100*	.	-4	-2
Cn1c(=O)c2nnn(N=C(c3ccccc3)C3CC3)c2n(C)c1=O	.	2	-4	7	.	.
O=c1c2ccc(Cl)cc2nc(-c2cccc(C(F)(F)F)c2)n1O	.	96*	100*	.	-1	.
COc1ccc(C=CC(=O)c2ccccc2O)cc1	.	9	8	6	.	.
CCN(Cc1ccccc1)S(=O)(=O)c1ccc2c(c1)NC(=O)CS2	2	7	-2	-5	23	2
O=C(C=Cc1ccccc1)N1CCC(Cc2ccccc2)CC1	.	1	-10	4	.	.
CC(C)CC(=O)N1CCN(Cc2ccc(Cl)cc2)CC1	1	4	2	10	8	3
Cc1ccc(NS(=O)(=O)c2ccc3[nH]c(=O)sc3c2)cc1	1	-9	100*	3	-11	-3
COC(=O)C1=C(c2ccccc2OCc2ccccc2)CC2CCC1N2C(=O)NCCOc1ccc(OC)cc1 (centres undefined)	.	-10	-15	-6	.	.
C[C@@H](CN1CCC[C@H]1CN1C(N)=NC[C@@H]1Cc1ccccc1)N1C[C@@H](Cc2ccccc2)N(CCc2ccc(Cl)c(Cl)c2)C1=N	.	.	.	.	-6	0
O=C(/C=C/c1ccccc1)c1cc(Br)ccc(=O)c1O	.	99*	99*	20	4	2
c1ccc(CSc2nnc(-c3cccnc3)o2)cc1	.	3	7	40*	3	.
COc1cc(C=Nn2cnnc2-n2nc(C)cc2C)cc([N+](=O)[O-])c1O	.	5	8	1	.	.
COCCNC(=O)C[C@@H]1CC[C@H]2[C@H](COc3ccc(NC(=O)Nc4cccc(F)c4)cc3C(=O)N2C)O1	.	.	.	.	.	24
CCCCN(C(=O)c1cccc(S(=O)(=O)N2CCOCC2)c1)c1c(N)n(CCC)c(=O)[nH]c1=O	1	3	3	15	10	.
C=CCOC(=O)C1=CC(c2ccc3c(c2)OCO3)CC(OCCCCO)O1 (centres undefined)	.	9	13	17	.	.
CC(=NNC(=O)CSc1nc2ccccc2c(=O)n1-c1ccccc1C)c1cccs1	.	0	-18	2	.	.
